Experimental data taken from PubChem BioAssay AID488864 (Broad Institute, 2010).
Potency and affinity values are given separately. Activity calls are given as the source filed them.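 Rule for the calls: active = ATP signal reduced by compound, with fitted active dose under ten times the top valid tested dose; inactive = the rest, compounds that increase ATP levels included.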

Assay: INS-1E beta-cell viability without cytokines, dose response, cytotoxicity control for beta-cell cytokine protection project, CellTiter-Glo luminescence, dry powder (AID 488864)
Settings: INS-1E rat beta cells, 48 h, no cytokines; series mostly up to 26 µM
In the case of COc1ccc(S(=O)(=O)N(C)C[C@@H]2Oc3c(NS(=O)(=O)c4ccc(C)cc4)cccc3C(=O)N([C@@H](C)CO)C[C@H]2C)cc1, the outcome is reported as “inactive”. For COc1ccc(S(=O)(=O)N(C)C[C@@H]2Oc3c(NS(=O)(=O)c4ccc(Cl)cc4)cccc3C(=O)N([C@@H](C)CO)C[C@H]2C)cc1, the outcome was “inactive”. In the case of C[C@@H]1CN([C@@H](C)CO)C(=O)c2cccc(NC(=O)Nc3cccc4ccccc34)c2O[C@H]1CN(C)S(=O)(=O)c1ccc2c(c1)OCO2, the outcome is reported as “inactive”. In the case of C[C@@H]1CN([C@@H](C)CO)C(=O)c2cccc(NC(=O)Nc3cccc4ccccc34)c2O[C@H]1CN(C)C(=O)Nc1ccc(F)cc1, the outcome is reported as “inactive”. With COc1ccc(S(=O)(=O)N(C)C[C@@H]2Oc3c(NC(=O)Nc4cccc5ccccc45)cccc3C(=O)N([C@@H](C)CO)C[C@H]2C)cc1C the outcome was “inactive”. In the case of C[C@@H]1CN([C@@H](C)CO)C(=O)c2cccc(NC(=O)Nc3cccc4ccccc34)c2O[C@H]1CN(C)S(=O)(=O)c1ccc2c(c1)oc(=O)n2C, the outcome is reported as “inactive”. With C[C@@H]1CN([C@@H](C)CO)C(=O)c2cccc(NC(=O)Nc3cccc4ccccc34)c2O[C@H]1CN(C)C(=O)Nc1ccccc1 the outcome was “inactive”. With COc1ccc(S(=O)(=O)N(C)C[C@@H]2Oc3c(NC(=O)NC(C)C)cccc3C(=O)N([C@@H](C)CO)C[C@H]2C)cc1 the outcome was “inactive”. With Cc1ccc(S(=O)(=O)N(C)C[C@@H]2Oc3c(NC(=O)Nc4cccc5ccccc45)cccc3C(=O)N([C@@H](C)CO)C[C@H]2C)cc1 the outcome was “inactive”. For C[C@@H]1CN([C@@H](C)CO)C(=O)c2cccc(NC(=O)Nc3cccc4ccccc34)c2O[C@H]1CN(C)S(=O)(=O)c1ccc(F)cc1, the outcome was “inactive”. With Cc1ccc(S(=O)(=O)N(C)C[C@@H]2Oc3c(NC(=O)Nc4ccc(F)cc4)cccc3C(=O)N([C@@H](C)CO)C[C@H]2C)cc1 the outcome was “inactive”. In the case of COc1ccc(S(=O)(=O)N(C)C[C@@H]2Oc3c(NC(=O)C4CCOCC4)cccc3C(=O)N([C@@H](C)CO)C[C@H]2C)cc1, the outcome is reported as “inactive”. For COc1ccccc1S(=O)(=O)N(C)C[C@@H]1Oc2c(NC(=O)Nc3cccc4ccccc34)cccc2C(=O)N([C@@H](C)CO)C[C@H]1C, the outcome was “inactive”. With C[C@@H]1CN([C@H](C)CO)C(=O)c2cccc(NC(=O)Nc3ccccc3)c2O[C@H]1CN(C)S(=O)(=O)c1ccc(Cl)cc1 the outcome was “inactive”. In the case of COc1ccc(S(=O)(=O)N(C)C[C@@H]2Oc3c(NS(=O)(=O)c4ccccc4)cccc3C(=O)N([C@@H](C)CO)C[C@H]2C)cc1, the outcome is reported as “inactive”. For Cc1noc(C)c1NC(=O)N(C)C[C@@H]1Oc2c(NC(=O)Nc3cccc4ccccc34)cccc2C(=O)N([C@@H](C)CO)C[C@H]1C, the outcome was “inactive”. With COc1ccc(S(=O)(=O)N(C)C[C@@H]2Oc3c(NC(=O)c4ccncc4)cccc3C(=O)N([C@@H](C)CO)C[C@H]2C)cc1 the outcome was “inactive”. With Cc1ccc(S(=O)(=O)N(C)C[C@@H]2Oc3c(NC(=O)Nc4cccc5ccccc45)cccc3C(=O)N([C@H](C)CO)C[C@H]2C)cc1 the outcome was “inactive”.
